# Laboratory results from PubChem BioAssay (EPA / NIEHS).
# Records with an inconclusive call do not appear. The source holds several records for some structures; these can differ, active in one and inactive in another. Calls of active or inactive are those of the source. How the source made its calls, unless noted: active means hit-call score of the fitted dose curve at least 0.9, where 1 is the maximum; inconclusive means response in the unintended direction; inactive means score below 0.9.
# Legend:
# SRD5A2 (gene 6716) = test: CCTE_Deisenroth_5AR_NBTE_ratio: CCTE's 5alpha-reductase NanoBRET Target Engagement Assay - Ratio, Deisenroth Lab (AID 2284322; active means hit-call score of the fitted dose curve at least 0.9, where 1 is the maximum; inactive means score below 0.9); settings: actives raise or lower the signal
# Method in brief: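 Reverse-transfect HEK293T with pNLF1-C-SRD5A2, express 20 h. Pre-incubate cells with chemical 3 h (8-point series, 10 nM - 29.9 uM, duplicate). Add testosterone tracer, 2 h more. Add substrate/inhibitor, read donor and acceptor emission.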
# [1] = biological target: bovine Estrogen Receptor (ER), ESR1 (gene 407238) (UniProt P49884); test: NVS_NR_bER: NovaScreen (NVS) Nuclear Receptor Binding Assay for bovine Estrogen Receptor (ER) (AID 2283345);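 further: actives lower the bound radioligand count which means they displace the ER ligand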
# Sequence of bovine Estrogen Receptor (ER), ESR1 (gene 407238) (P49884 whole entry, looked up): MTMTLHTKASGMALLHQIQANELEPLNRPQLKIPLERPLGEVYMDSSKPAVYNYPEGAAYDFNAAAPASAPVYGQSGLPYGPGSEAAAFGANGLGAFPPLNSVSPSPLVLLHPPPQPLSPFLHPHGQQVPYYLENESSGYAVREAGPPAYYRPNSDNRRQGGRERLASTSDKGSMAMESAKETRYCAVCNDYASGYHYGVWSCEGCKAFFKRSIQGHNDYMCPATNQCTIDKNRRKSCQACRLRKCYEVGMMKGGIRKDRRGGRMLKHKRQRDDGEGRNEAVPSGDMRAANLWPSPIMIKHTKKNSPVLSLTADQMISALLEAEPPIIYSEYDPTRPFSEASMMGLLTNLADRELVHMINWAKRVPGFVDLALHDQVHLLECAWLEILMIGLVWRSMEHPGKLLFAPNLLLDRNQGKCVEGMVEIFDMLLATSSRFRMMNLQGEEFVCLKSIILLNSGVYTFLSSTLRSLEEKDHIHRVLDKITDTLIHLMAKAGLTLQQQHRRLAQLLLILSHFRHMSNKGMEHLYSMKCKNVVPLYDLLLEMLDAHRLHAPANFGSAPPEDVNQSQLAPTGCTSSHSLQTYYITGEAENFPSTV
# Method in brief: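 Cell-free radioligand binding with receptor from bovine uterine membranes, read by scintillation counting 18 h after dosing. Loss of specific binding was scored against DMSO; primary screen at 25 uM in duplicate, actives then run as concentration series.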
# SERPINA7 (gene 6906) = test: CCTE_GLTED_hTBG: CCTE's human Thyroxine-binding Globulin (TBG) Inhibition Assay, Great Lakes Toxicology and Ecology Division (GLTED) Lab (AID 2284343);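 further: active chemicals lower fluorescence versus DMSO baseline by displacing probe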
# Method in brief: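 Measures how far test chemicals displace ANSA bound to purified human TBG. The read-out is fluorescence at 380 nm excitation and 475 nm emission, taken after 2 h of incubation.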
# [2] = TOX21_PR_BLA_Followup_Agonist_viability: Viability Assessment in the Tox21 HEK293 Progesterone Receptor (PR) Agonism Beta-lactamase Follow-Up Assay (AID 2283935);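 further: signal loss means lower viability so actives are cytotoxic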
# Method in brief: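 Multiplexed viability counter-screen: ATP-coupled luciferase signal measured after 30 min at room temperature, following 16 hr compound treatment of PR-UAS-bla HEK293T cells grown in charcoal-stripped serum.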
# [3] = TOX21_PR_BLA_Followup_Antagonist_viability: Viability Assessment in the Tox21 HEK293 Progesterone Receptor (PR) Antagonism Beta-lactamase Follow-Up Assay (AID 2283936);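 further: hits lower the luminescence signal meaning cytotoxicity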
# Method in brief: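 PR-UAS-bla HEK293T cells (3,000/well, 2% charcoal-stripped FBS) given compound plus R5020 agonist, 16 h at 37C. CellTiter-Glo added after bla read, 30 min at room temperature; luminescence loss indicates cytotoxicity.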
# PGR (gene 5241) = PGR (gene 5241) (UniProt P06401); test: TOX21_PR_LUC_Followup_Antagonist: Tox21 HEK293 Progesterone Receptor (PR) Antagonism Luciferase Follow-Up Assay (AID 2283938);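 further: curve fitted upward as signal gain over DMSO baseline despite antagonist label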
# Sequence of PGR (gene 5241) (P06401 whole entry, looked up): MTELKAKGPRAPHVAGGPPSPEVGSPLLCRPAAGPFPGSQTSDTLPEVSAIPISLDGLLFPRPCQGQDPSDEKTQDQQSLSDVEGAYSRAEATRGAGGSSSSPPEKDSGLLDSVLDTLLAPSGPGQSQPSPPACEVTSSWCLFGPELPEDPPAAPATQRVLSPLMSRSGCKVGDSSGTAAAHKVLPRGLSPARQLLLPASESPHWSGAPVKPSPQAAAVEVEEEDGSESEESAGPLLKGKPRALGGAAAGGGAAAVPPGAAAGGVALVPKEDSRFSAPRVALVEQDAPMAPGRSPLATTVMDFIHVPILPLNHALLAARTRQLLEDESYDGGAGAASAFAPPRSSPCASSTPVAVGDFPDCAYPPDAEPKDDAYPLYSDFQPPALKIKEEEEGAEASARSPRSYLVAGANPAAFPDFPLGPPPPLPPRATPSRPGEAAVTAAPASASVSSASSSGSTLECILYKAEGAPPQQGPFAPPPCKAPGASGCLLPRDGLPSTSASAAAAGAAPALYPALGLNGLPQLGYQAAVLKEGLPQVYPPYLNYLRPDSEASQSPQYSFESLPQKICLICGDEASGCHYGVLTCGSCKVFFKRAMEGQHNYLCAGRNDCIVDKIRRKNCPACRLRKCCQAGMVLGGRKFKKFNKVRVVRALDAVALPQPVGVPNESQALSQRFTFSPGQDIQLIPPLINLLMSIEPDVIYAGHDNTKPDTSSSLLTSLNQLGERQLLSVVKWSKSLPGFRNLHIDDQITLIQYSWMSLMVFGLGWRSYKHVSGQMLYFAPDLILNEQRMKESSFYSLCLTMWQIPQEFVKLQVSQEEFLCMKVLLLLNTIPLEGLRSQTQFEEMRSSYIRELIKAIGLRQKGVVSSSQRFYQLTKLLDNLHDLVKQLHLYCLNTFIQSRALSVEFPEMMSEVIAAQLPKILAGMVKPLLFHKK
# Method in brief: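 Cells are grown 5 days in charcoal-stripped-FBS assay medium, plated, left 5 h, then dosed with compound and incubated 16 h. ONE-Glo reagent is added and luminescence read after 30 min.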
# [4] = TOX21_PR_LUC_Followup_Antagonist_viability: Viability Assessment in the Tox21 HEK293 Progesterone Receptor (PR) Antagonism Luciferase Follow-Up Assay (AID 2283940)
# Method in brief: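 Cellular ATP, measured with luciferase-coupled CellTiter-Glo, served as the viability endpoint after HEK293-PR-A-luc cells were exposed to test compounds for 16 h at 37C.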
# [5] = TOX21_PR_LUC_Followup_Agonist_viability: Viability Assessment in the Tox21 HEK293 Progesterone Receptor (PR) Agonism Luciferase Follow-Up Assay (AID 2283941);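 further: loss of signal means cytotoxicity so actives lower viability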
# Method in brief: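 Luminescent ATP quantitation (CellTiter-Glo) serves as the read-out; a drop flags cytotoxic compounds. Cells are HEK293-PR-A-luc grown in 10% charcoal-stripped FBS, plated 3,000/well, and exposed to compound for 16 h.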
# [6] = read-out: Collagen I, COL1A1 (gene 1277); test: BSK_hDFCGF_CollagenI: BioMAP Diversity Plus: hDFCGF Assay for Collagen I Biomarker Activity (AID 2284250; active means hit-call score of the fitted dose curve at least 0.9, where 1 is the maximum; inactive means score below 0.9); settings: primary human foreskin fibroblasts
# Method in brief: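 Cells were primary human foreskin fibroblasts treated for 24 h. Collagen I levels were then determined by ELISA and compared against DMSO controls.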
# [7] = read-out: Interleukin-8 (IL8), CXCL8 (gene 3576); test: BSK_KF3CT_IL8: BioMAP Diversity Plus: KF3CT Assay for Interleukin-8 (IL8) Biomarker Activity (AID 2284254; active means hit-call score of the fitted dose curve at least 0.9, where 1 is the maximum; inactive means score below 0.9); settings: primary human keratinocytes with fibroblasts
# Method in brief: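 Chemicals were added to co-cultured human keratinocytes and foreskin fibroblasts, incubated 24 h, then IL-8 was quantified by ELISA. Cytotoxicity was tracked by sulforhodamine B total-protein staining in parallel cultures.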
# KRT18 (gene 3875) = test: BSK_BE3C_Keratin818: BioMAP Diversity Plus: BE3C Assay for Keratin 818 Biomarker Activity (AID 2284282; active means hit-call score of the fitted dose curve at least 0.9, where 1 is the maximum; inactive means score below 0.9); settings: primary human bronchial epithelial cells
# Method in brief: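 BE3C: human bronchial epithelial primary cells, 24 h exposure, Keratin 8/18 ELISA; DMSO = negative control/baseline; cytotoxicity by parallel SRB stain (0.1% SRB after 10% TCA fixation, 560 nm).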
# [8] = biological target: human Phosphoinositide 3-kinase alpha (PI3Ka), PIK3CA (gene 5290) (UniProt P42336); test: NVS_ENZ_hPI3Ka: NovaScreen (NVS) Enzymatic Assay for human Phosphoinositide 3-kinase alpha (PI3Ka) (AID 2283196)
# Sequence of human Phosphoinositide 3-kinase alpha (PI3Ka), PIK3CA (gene 5290) (P42336 whole entry, looked up): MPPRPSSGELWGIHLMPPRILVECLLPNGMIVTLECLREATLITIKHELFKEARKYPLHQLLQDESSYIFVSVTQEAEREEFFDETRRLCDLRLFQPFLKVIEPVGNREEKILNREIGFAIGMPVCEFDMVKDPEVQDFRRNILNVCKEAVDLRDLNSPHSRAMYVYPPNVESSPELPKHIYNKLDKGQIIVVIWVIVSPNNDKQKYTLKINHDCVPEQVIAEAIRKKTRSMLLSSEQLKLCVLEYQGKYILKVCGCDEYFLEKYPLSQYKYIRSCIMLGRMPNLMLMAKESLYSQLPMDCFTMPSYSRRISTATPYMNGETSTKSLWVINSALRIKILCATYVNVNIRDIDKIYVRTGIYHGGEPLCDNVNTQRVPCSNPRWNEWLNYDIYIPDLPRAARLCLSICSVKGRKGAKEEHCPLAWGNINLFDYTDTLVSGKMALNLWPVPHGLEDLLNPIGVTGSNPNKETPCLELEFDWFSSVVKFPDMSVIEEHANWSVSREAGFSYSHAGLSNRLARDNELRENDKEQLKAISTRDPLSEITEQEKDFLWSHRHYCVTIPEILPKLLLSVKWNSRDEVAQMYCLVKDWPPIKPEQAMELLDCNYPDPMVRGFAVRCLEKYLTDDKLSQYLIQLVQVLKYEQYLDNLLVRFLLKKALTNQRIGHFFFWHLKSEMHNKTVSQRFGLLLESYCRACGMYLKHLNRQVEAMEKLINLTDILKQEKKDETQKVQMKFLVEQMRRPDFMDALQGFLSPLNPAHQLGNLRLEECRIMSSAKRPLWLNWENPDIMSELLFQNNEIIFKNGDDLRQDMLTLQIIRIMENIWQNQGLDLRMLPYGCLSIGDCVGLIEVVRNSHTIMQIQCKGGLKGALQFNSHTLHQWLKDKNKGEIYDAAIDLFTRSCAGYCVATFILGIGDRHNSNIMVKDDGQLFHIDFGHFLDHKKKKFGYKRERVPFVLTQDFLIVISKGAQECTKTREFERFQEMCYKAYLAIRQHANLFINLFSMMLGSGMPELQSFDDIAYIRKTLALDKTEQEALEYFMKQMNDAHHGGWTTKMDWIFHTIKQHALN
# Method in brief: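 Fluorescence/mobility-shift readout of substrate conversion by recombinant enzyme, 1 h post-dosing. Primary screen in duplicate at 25 uM; actives (e.g. ≥30% inhibition) retested in singleton concentration-response, top concentration 50 uM.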
# [9] = biological target: human Peroxisome Proliferator-activated Receptor alpha (PPARa), PPARA (gene 5465) (UniProt Q07869); test: NVS_NR_hPPARa: NovaScreen (NVS) Nuclear Receptor Binding Assay for human Peroxisome Proliferator-activated Receptor alpha (PPARa) (AID 2283359);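 further: activity means loss of TR-FRET signal versus DMSO baseline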
# Sequence of human Peroxisome Proliferator-activated Receptor alpha (PPARa), PPARA (gene 5465) (Q07869 whole entry, looked up): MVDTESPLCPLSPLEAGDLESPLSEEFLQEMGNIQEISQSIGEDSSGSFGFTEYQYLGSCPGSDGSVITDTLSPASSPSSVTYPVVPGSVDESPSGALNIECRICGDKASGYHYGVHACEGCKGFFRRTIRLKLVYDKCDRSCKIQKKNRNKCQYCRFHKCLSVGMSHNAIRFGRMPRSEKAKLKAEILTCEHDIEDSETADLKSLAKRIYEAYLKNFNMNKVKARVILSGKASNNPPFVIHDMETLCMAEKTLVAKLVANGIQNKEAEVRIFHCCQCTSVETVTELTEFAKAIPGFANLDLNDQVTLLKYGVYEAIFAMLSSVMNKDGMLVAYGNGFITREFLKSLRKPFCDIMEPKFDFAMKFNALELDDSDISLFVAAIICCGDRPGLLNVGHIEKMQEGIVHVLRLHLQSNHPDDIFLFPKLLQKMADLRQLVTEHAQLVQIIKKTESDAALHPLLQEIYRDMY
# Method in brief: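 Cell-free binding assay with extracted human protein, read by TR-FRET 1 h after chemical dosing. Loss of signal relative to DMSO baseline indicates binding. Primary screen used duplicate single concentration (25 uM); actives followed up in concentration series.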
# [10] = CEETOX_H295R_ESTRADIOL: CeeTox H295R High-throughput Steroidogenesis Assay for Estradiol (AID 2283440; active means hit-call score of the fitted dose curve at least 0.9, where 1 is the maximum; inactive means score below 0.9;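 further: estradiol secreted into medium quantified by LC-MS/MS after dansyl derivatisation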); settings: actives raise or lower the signal
# Method in brief: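 Estradiol secreted into the medium was measured by tandem mass spectrometry after liquid-liquid extraction and dansylation. Human H295R cells had been forskolin-primed (10 uM, 48 h) before a 48 h chemical exposure with 0.1% DMSO.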
# [11] = CEETOX_H295R_ESTRONE: CeeTox H295R High-throughput Steroidogenesis Assay for Estrone (AID 2283441; active means hit-call score of the fitted dose curve at least 0.9, where 1 is the maximum; inactive means score below 0.9;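 further: estrone secreted into medium measured by LC-MS/MS after dansyl derivatization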;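 on AC50: human adrenal H295R cells prestimulated with forskolin for two days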); settings: actives raise or lower the signal
# Method in brief: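 H295R cells; 48 h forskolin (10 uM) prestimulation; 48 h compound exposure, 0.1% DMSO final. Medium estrone: MTBE extraction, dansyl derivatization, HPLC-MS/MS. Bidirectional fit vs DMSO.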
# [12] = biological target: human Norepinephrine Transporter (NET), SLC6A2 (gene 6530) (UniProt P23975); test: NVS_TR_hNET: NovaScreen (NVS) Transporter Assay for human Norepinephrine Transporter (NET) (AID 2283377);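 further: cell-free membrane protein extracted from CHO cells expressing human NET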
# Sequence of human Norepinephrine Transporter (NET), SLC6A2 (gene 6530) (P23975 whole entry, looked up): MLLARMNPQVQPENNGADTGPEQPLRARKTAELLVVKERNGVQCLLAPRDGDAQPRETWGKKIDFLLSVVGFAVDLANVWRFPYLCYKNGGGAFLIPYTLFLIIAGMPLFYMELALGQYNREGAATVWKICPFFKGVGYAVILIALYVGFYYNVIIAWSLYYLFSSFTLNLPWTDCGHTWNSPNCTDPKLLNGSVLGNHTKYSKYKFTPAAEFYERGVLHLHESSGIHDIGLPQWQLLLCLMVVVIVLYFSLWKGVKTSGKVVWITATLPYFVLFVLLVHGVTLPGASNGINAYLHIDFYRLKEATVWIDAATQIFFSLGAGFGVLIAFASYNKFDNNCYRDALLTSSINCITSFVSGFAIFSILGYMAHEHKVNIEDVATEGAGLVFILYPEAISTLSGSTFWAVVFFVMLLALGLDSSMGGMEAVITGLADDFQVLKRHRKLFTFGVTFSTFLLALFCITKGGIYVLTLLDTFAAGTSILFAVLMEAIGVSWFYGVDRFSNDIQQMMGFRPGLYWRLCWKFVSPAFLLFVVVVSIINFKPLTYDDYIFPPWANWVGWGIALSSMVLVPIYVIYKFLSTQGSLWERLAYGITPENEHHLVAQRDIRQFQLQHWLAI
# Method in brief: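 Radioligand binding to human NET in cell-free CHO-derived protein preparations, read by filter-based scintillation counting 1 hour after dosing. Loss of signal versus DMSO baseline indicated displacement; primary screening in duplicate at 25 uM, actives then titrated.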
# [13] = system: guinea pig Dopamine Transporter (DAT), gene 100714898; test: NVS_TR_gDAT: NovaScreen (NVS) Transporter Assay for guinea pig Dopamine Transporter (DAT) (AID 2283369);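 further: active compounds lower bound radioligand signal relative to DMSO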
# Method in brief: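 Scintillation counts of filter-retained radioligand report binding to guinea pig striatal membranes after 2 h. Activity scored as signal loss relative to DMSO, first at 25 uM in duplicate, then in concentration series to 50 uM.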
# [14] = CCTE_Shafer_MEA_dev_bursting_electrodes_number: CCTE's Neural Network Formation Assay for Number of Bursting Electrodes, Shafer Lab (AID 2284043);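 on AC50: potency is for loss of bursting electrodes relative to DMSO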
# Method in brief: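 Primary rat cortical neurons were cultured on PEI-coated 48-well MEA plates (16 electrodes/well) and exposed from plating through day 12, with compound renewed at feeds on DIV 5 and 9. Electrodes bursting ≥1 per 2 min were counted on DIV 5, 7, 9, 12; trapezoidal AUC taken.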
# [15] = CCTE_Shafer_MEA_dev_LDH: CCTE's Lactate Dehydrogenase Assay for Cytotoxicity in the Neural Network Formation Assay, Shafer Lab (AID 2284068);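 further: exposure for twelve days from plating with re-dosing on DIV 5 and 9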
# Method in brief: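 Rat cortical primary neurons, MEA culture; dosing day 0–12, full medium plus compound exchange DIV 5, 9. Read-out: LDH enzyme activity, spectrophotometric. DMSO = negative control/baseline; signal loss → cytotoxicity.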
# [16] = IUF_NPC1a_proliferation_area_72hr: Leibniz Research Institute for Environmental Medicine (IUF) 72-hour Neural Progenitor Cell Proliferation Area Assay (NPC1a) (AID 2284208; active means hit-call score of the fitted dose curve at least 0.9, where 1 is the maximum; inactive means score below 0.9)
# Method in brief: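 Spheres of 0.3 mm are plated singly in growth-factor medium and exposed from day 0. After three days at 37C and 5% CO2, sphere area is measured by phase contrast imaging, with activity referenced to DMSO.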
smiles,measurement,setting,value
Oc1cc(Cl)ccc1Cl,outcome,SRD5A2 (gene 6716),inactive
c1ccc(P(c2ccccc2)c2ccccc2)cc1,outcome,[1],inactive
same,AC50,SERPINA7 (gene 6906),41.7 µM (active)
N#Cc1cc(I)c(O)c(I)c1,outcome,[2],inactive
same,outcome,[3],inactive
same,AC50,PGR (gene 5241),29.9 µM (active)
same,outcome,[4],inactive
same,outcome,[5],inactive
O=[N+]([O-])O,outcome,[6],inactive
same,outcome,[7],inactive
same,outcome,KRT18 (gene 3875),inactive
O=C1Nc2ccc(Cl)cc2C(c2ccccc2)=NC1O (stereo not given),AC50,SERPINA7 (gene 6906),37.3 µM (active)
C=CC(=O)OCC(CC)CCCC (stereo not given),outcome,SRD5A2 (gene 6716),inactive
C[C@]12CCC(=O)C(O)=C1CC[C@@H]1[C@@H]2CC[C@]2(C)C(=O)CC[C@@H]12,outcome,[1],inactive
same,outcome,[2],inactive
same,outcome,[3],inactive
same,outcome,PGR (gene 5241),inactive
same,outcome,[4],inactive
same,outcome,[5],inactive
CC(C)(c1cc(Cl)c(O)c(Cl)c1)c1cc(Cl)c(O)c(Cl)c1,AC50,[8],3.45 µM (active)
same,AC50,[9],20.2 µM (active)
same,outcome,[2],inactive
same,outcome,[3],inactive
same,AC50,PGR (gene 5241),17.2 µM (active)
same,outcome,[4],inactive
same,outcome,[5],inactive
same,AC50,SERPINA7 (gene 6906),8.77 µM (active)
COc1ccc(CO)cc1,outcome,[6],inactive
same,outcome,[7],inactive
same,outcome,KRT18 (gene 3875),inactive
COc1cc(OC)nc(Oc2cccc(Oc3nc(OC)cc(OC)n3)c2C(=O)O)n1,outcome,[9],inactive
Oc1ccc(C2(c3ccc(O)cc3)c3ccccc3-c3ccccc32)cc1,outcome,[1],inactive
same,AC50,[6],0.151 µM (active)
same,outcome,[6],inactive
same,AC50,[7],8.38 µM (active)
same,outcome,[7],inactive
same,AC50,KRT18 (gene 3875),0.15 µM (active)
same,outcome,KRT18 (gene 3875),inactive
O=P(O)(Oc1ccccc1)Oc1ccccc1,outcome,SRD5A2 (gene 6716),inactive
O=CNC(N1CCN(C(NC=O)C(Cl)(Cl)Cl)CC1)C(Cl)(Cl)Cl (stereo not given),outcome,[10],inactive
same,outcome,[11],inactive
CC(=O)/C=C/c1ccccc1,AC50,[12],19.9 µM (active)
CC(C)CCCCCCCOP(=O)(Oc1ccccc1)Oc1ccccc1,AC50,[13],12.2 µM (active)
same,outcome,[14],inactive
same,outcome,[15],inactive
same,outcome,[16],inactive
Cc1ccccc1CCl,outcome,[8],inactive
Cc1cc(C)c(C2=C(OC(=O)CC(C)(C)C)C3(CCCC3)OC2=O)c(C)c1,outcome,[10],inactive
same,AC50,[11],20.7 µM (active)
CCCCCCCCCCCCCCCC[N+](C)(C)C,AC50,[9],19.9 µM (active)
same,outcome,SRD5A2 (gene 6716),inactive
CC(C)(C)C(O)C(Oc1ccc(-c2ccccc2)cc1)n1cncn1 (stereo not given),AC50,[13],18 µM (active)
same,AC50,[12],25 µM (active)
same,outcome,[10],inactive
same,outcome,[11],inactive
CNC(=N[N+](=O)[O-])NCC1CCOC1 (stereo not given),outcome,[15],inactive
same,outcome,[16],inactive
CC1CCCC1.[C-]#[O+].[C-]#[O+].[C-]#[O+].[Mn],outcome,[14],inactive
same,outcome,[15],inactive
O=c1c2ccccc2c(=O)c2c1cc(Cl)c1[nH]c3c([nH]c12)c(Cl)cc1c(=O)c2ccccc2c(=O)c13,AC50,[8],4.37 µM (active)
O=S(=O)(c1ccccc1)c1ccccc1,AC50,[13],19.9 µM (active)
C[C@]12CC[C@H]3[C@@H](CC[C@@]45O[C@@H]4C(O)=C(C#N)C[C@]35C)[C@@H]1CC[C@@H]2O,outcome,[2],inactive
same,outcome,[3],inactive
same,outcome,PGR (gene 5241),inactive
same,outcome,[4],inactive
same,outcome,[5],inactive
Cc1ccc(OP(=O)(Oc2ccc(C)cc2)Oc2ccc(C)cc2)cc1 (tested in a mixture with another compound),outcome,[14],inactive
same,outcome,[15],inactive
same,outcome,[16],inactive
same,AC50,SERPINA7 (gene 6906),1.03 µM (active)
[CH3][Sn]([CH3])([Cl])[Cl],outcome,[9],inactive
CC1(C)[C@H](C(=O)O[C@H](C#N)c2cccc(Oc3ccccc3)c2)[C@@H]1C=C(Br)Br,AC50,[12],32.8 µM (active)
same,AC50,[14],3.71 µM (active)
same,outcome,[16],inactive
O=[N+]([O-])c1ccc(Cl)cc1,outcome,[12],inactive
O=[N+]([O-])c1cc(C(F)(F)F)c(Cl)c([N+](=O)[O-])c1Cl,outcome,[1],inactive
COC(C)(C)CCC[C@H](C)C/C=C/C(C)=C/C(=O)OC(C)C,outcome,[8],inactive
CNC(=O)Oc1cc(C)c(SC)c(C)c1,AC50,[13],25 µM (active)
same,outcome,[10],inactive
same,outcome,[11],inactive
